pCIP destab: p/CIP protein destabilization; Q05BA5; F442A p/CIP-EGFP cells, EGFP fluorescence, 16 h; decrease of EGFP signal, % at 10 µM; 0.01% of 290,000 active;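 active = EGFP signal decrease of at least 30% at 10 µM or well 3 SD below plate mean, unless failing retest; inactive = the rest, including hits failing retest or dose response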
Target sequence (Q05BA5 1-1403): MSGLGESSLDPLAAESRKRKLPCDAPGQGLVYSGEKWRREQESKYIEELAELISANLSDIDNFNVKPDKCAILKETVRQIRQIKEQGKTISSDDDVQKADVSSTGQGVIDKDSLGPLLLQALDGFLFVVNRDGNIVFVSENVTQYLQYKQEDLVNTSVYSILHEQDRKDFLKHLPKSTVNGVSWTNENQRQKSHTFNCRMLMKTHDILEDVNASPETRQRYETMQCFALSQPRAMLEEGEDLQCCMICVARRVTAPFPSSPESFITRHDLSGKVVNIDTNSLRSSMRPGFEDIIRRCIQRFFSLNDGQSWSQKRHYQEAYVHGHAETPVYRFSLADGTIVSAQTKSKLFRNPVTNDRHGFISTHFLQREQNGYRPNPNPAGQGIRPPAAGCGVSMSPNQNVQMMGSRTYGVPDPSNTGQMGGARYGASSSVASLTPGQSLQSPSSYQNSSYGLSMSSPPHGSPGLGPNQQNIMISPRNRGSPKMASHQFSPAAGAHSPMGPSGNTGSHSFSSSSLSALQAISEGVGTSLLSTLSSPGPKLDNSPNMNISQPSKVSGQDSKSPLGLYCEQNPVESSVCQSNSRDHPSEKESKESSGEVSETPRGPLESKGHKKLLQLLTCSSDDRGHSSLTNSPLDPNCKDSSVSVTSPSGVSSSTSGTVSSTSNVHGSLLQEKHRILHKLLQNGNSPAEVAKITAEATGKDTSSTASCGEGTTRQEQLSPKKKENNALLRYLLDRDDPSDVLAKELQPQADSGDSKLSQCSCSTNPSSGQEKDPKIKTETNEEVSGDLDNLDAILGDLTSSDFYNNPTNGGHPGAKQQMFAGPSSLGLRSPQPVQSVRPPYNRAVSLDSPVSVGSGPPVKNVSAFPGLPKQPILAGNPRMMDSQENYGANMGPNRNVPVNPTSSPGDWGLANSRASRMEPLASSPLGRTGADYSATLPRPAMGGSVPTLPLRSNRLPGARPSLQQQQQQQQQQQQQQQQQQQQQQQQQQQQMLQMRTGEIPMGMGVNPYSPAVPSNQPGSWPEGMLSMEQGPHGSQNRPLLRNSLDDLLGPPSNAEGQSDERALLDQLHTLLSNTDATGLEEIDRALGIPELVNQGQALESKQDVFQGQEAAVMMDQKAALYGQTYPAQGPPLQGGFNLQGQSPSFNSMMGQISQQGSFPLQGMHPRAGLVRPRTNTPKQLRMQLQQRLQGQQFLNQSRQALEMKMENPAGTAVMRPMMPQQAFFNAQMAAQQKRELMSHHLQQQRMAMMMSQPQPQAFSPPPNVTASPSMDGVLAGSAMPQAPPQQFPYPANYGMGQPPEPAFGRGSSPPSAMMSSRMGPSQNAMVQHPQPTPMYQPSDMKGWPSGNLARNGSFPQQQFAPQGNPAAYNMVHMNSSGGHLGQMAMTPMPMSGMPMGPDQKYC
HDAC3 inh: blocks human histone deacetylase 3; O15379; recombinant HDAC3, fluorogenic peptide/trypsin coupled, fluorescence; inhibition, % at 8.3 µM; 0.15% of 320,000 active; AID 2718; in the data active = inhibition above about 26%, passing the limit was not always enough
GASC-1 inh: human JMJD2C demethylase inhibition | Q9H3R0 | GST-JMJD2C(1-420) H3K9me3 demethylation, DELFIA europium | inhibition, % at 2.35 µM | 0.069% of 330,000 active;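 active = more than half of a compound's replicate wells show inhibition beyond 50%, single wells judged on their own value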;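 also: signal counts dimethyl H3K9 product captured on neutravidin plate; 0% = median of DMSO wells and 100% = 0.3 times that DMSO median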
PvdQ inh: blocks Pseudomonas aeruginosa PvdQ acylase activity; purified PvdQ acylase, fluorescence plate reader; inhibition, % at 10 µM; 0.063% of 340,000 active; in the data active = inhibition above about 30%, passing the limit was not always enough;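 also: 0% = vehicle neutral wells and 100% = reference inhibitor wells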
SUMO Mot1 rescue: blocks SUMOylation pathway, rescuing yeast Mot1-301 growth. S. cerevisiae Mot1-301 growth rescue, ATP luminescence, 38.5C; percent above DMSO median, 100 means doubled. growth rescue, % at 18.8 µM. 1% of 320,000 active. AID 2716;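 active = every valid replicate shows activation above 250% relative to neutral control wells; inactive = the rest, any valid replicate at or below 250%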;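 also: OY570 slx delta 5 strain wells were the positive control but not used for scaling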
PHOSPHO1 inh: inhibitors of human PHOSPHO1 phosphatase; recombinant PHOSPHO1, absorbance phosphatase assay; inhibition, % at 13.3 µM; 1.1% of 290,000 active; AID 1565; in the data active = inhibition above about 60%
Mot1 SUMO dose: inhibits SUMO pathway, affecting Mot1-301 yeast growth; shares compounds with SUMO Mot1 rescue; S. cerevisiae Mot1-301 galactose growth, ATP luminescence, 24 h; -100 = growth of slx-deleted rescue strain; growth activity, percent, % at 42 µM; 2,300 tested, under 10 active;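 active = Signal drops as the depositor expects, and the fitted half-maximal dose is no more than ten times the top valid tested dose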;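 also: more negative values mean stronger growth rescue toward the control strain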
The depositor's hits bear a star; ? = inconclusive; · = no result given; + = active, no number; [ ] = remark or other dose. An excerpt weighted towards active compounds, which were near 2.2% of everything screened.

SMILES	pCIP destab	HDAC3 inh	GASC-1 inh	PvdQ inh	SUMO Mot1 rescue	PHOSPHO1 inh	Mot1 SUMO dose
CCN1CCN(C(=O)c2ccc3nc(-c4ccccc4)c(-c4ccccc4)nc3c2)CC1	2	-18	-1	-4	474*	20	0
c1ccc(CNc2ncnc3sc4c(c23)CCC4)nc1	3	-7	2	2	818*	28	0
Cc1cc(C)c(NC(=O)COC(=O)/C=C/c2cccs2)c(C)c1	4	-1	9	12	-18	-2	·
CC(C(=O)NCc1cccnc1)c1ccc([N+](=O)[O-])cc1 (stereo not drawn)	-5	9	13	-9	-16	18	·
Cc1cc(C)nc(-n2nc(C)cc2NC(=O)CNCc2ccccc2)n1	-1	-2	-6	4	+	-2	1
Brc1ccc(-c2cn3cccnc3n2)cc1	-3	2	0	-8	662*	3	-1
Cc1sc(NC(=O)CSc2nnc(-c3ccccc3)o2)c(C#N)c1C	-3	3	1	-8	-12	17	·
C=C(C)CSc1nnc([C@@H]2CCCN2C(=O)OC(C)(C)C)o1	-14	6	1	9	-17	9	·
O=C(NCCc1ccccc1)c1ccc2c(c1)S(=O)(=O)c1cc(Cl)ccc1C2=O	·	1	3	-9	9	·	·
CCCC(=O)Nc1nc(C)c(-c2csc(Nc3ccccc3C)n2)s1	-13	-2	-15	-12	-12	15	·
Cc1ccccc1CSc1n[nH]c(NS(=O)(=O)c2ccccc2)n1	-4	3	-1	-21	+	-2	0[21 µM]
Cc1cccc(C)c1NC(=O)C/C(N)=N/O	7	7	-2	2	·	-21	·
S=c1[nH]nc(-c2ccco2)n1-c1ccc(Br)cc1	·	3	-3	-15	532*	·	1
COc1ccccc1NC(=O)CSc1nc(O)c(Cc2ccccc2)c(=O)[nH]1	-4	-3	-2	-7	+	22	1
CC1SCC(NC(=O)c2cccc(Cl)c2)CS1 (stereo not drawn)	2	-1	-14	?	-28	51	·
Clc1ccc(CNCCCSc2ncccn2)cc1	-1	0	10	-11	10	·	·
C=C(C)Cn1c(SCC(=O)N/N=C/c2cccc(O)c2)nc2ccccc2c1=O	1	7	-1	8	14	13	·
CCOc1ccc(S(=O)(=O)NNS(=O)(=O)c2ccc(C)cc2C)cc1	-8	1	-11	-15	-4	-108	·
C/C(=C\C(=O)N1CCc2ccccc21)C(=O)O	-8	-5	1	-10	587*	16	2
Cc1ccccc1C(=O)NN(C)c1nc2ccccc2nc1C(F)(F)F	-11	1	-7	3	+	40	1
COc1ccc(C(=O)N2CCn3c2nc2ccccc23)cc1	-6	4	-8	-2	9	-10	·
COC(=O)c1cc2oc(C)cc2n1CC(=O)N(C)c1ccccc1	2	9	-16	-9	89	-3	·
Cc1ccc(/C(O)=C2\C(=O)C(=O)N(CCN(C)C)C2c2ccccc2F)cc1 (stereo not drawn)	-5	0	-14	-9	12	1	·
Cc1ccc2[nH]c(=O)c(COC(=O)c3cccs3)cc2c1	-5	-1	-5	3	6	4	·
C=CCn1c(SCC)nc2sc3c(c2c1=O)CCc1ccccc1-3	4	-3	-3	6	-8	49	·
SMILES	pCIP destab	HDAC3 inh	GASC-1 inh	PvdQ inh	SUMO Mot1 rescue	PHOSPHO1 inh	Mot1 SUMO dose
COc1cc2c(cc1OC)CN(S(=O)(=O)c1ccccc1F)CC2	-3	-4	-6	-4	-7	5	·
CCCCCC(=O)NNC1=NCC(Cc2cccc(Cl)c2)S1 (stereo not drawn)	6	-10	-16	-15	734*	26	1
CC1CCC(NC(=O)C(C)N2C(=O)C3CCCCC3C2=O)CC1 (stereo not drawn)	·	2	4	-18	1	·	·
CC1CCCC(C)N1C(=O)CSc1nnnn1-c1cccc2c1CCCC2 (stereo not drawn)	-2	-1	2	-7	414*	30	0
CC1CCCC(N2C(=O)NC(NC(=O)c3ccco3)(C(F)(F)F)C2=O)C1C (stereo not drawn)	-12	8	-2	3	510*	-21	-1
Cc1ccc(C)c(S(=O)(=O)N2CCN(C(=O)Cc3sc(C)nc3-c3ccc(F)cc3)CC2)c1	·	·	·	-3	·	·	·
CC(C)n1c(CN(C)c2ccccc2)nc2ccccc21	0	-1	0	-14	875*	·	0

Source: PubChem BioAssay (several laboratories)
